Experimental findings from article PMC12864922, “TDP-43 directly inhibits mRNA accumulation in neurites through modulation of mRNA stability” are described below.

The chains are these.
B1: ENSMUSG00000090935.28|Synj2bp|72:76;256:260 (ssRNA)
RNA: GGGAGUUCUACAGUCCGACGAUCGCUUCGAUAUCCGCAUGCUAGUAAAUGGCCAAGAUCUGAAGAACCUGCUGCACCAAGAUGCUGUAGACCUCUUCCGUAAUGCGGGAUGUGCACACACCCUGAGAGUACAGCACAGGUUACCAGUGCAGAAUGGACCUAUAGUACAUCGAGGUGAAGGAGAGCCAAGUGGAGUUCCUGUAGCUAUGGUGCUGCUACCAGUGUUUGCCCUCACCAUGGUAGCAGUUUGGGCCUUCGUGAGAUACCGAAAGCAGCUUUGAAAUGCUUGCUGUCUUCCACACACCUCUUGCGGUCGCACUAGUGUGGAAUUCUCGGGUGUCAAGG
B2: ENSMUSG00000042529.254|Kcnj12 (ssRNA)
RNA: GGGAGUUCUACAGUCCGACGAUCGCUUCGAUAUCCGCAUGCUAUUCCCCUAGGACCCGCUGCAGAGGCAUGGGCUCCUCUGUGGUCCUGGCCAGACCUCUGCCCCCAAAUCUCACUGACUGUUCUAGCCUUGGCCUUGGGGCCUAAGGGUGCAUUCAGCCUGGGUGUGCUUACCUGCCACUCACCUCUCUAUCUAGUUGUCGAGUCUAGGGAAGGGCAGAGGGUGGGUCCUGGCCACUGGGUGCCACUGUGGGAGCCGGGGCACCUGUCAUUCUUUCUGAGUAGGUGGGCCUGUAUCCAGAGCCUCUUGCGGUCGCACUAGUGUGGAAUUCUCGGGUGUCAAGG
B3: ENSMUSG00000061578.312|Ksr2 (ssRNA)
RNA: GGGAGUUCUACAGUCCGACGAUCGCUUCGAUAUCCGCAUGCUACCAGGGAGGGCUGAAGCUCUGGGACCCUGAAGUGUCCCCCGGGAACUGGGACUCACUCAUCUUCUCCUGUUUGUAGCUCAAUGACCCAGUGGGUCACAGUUCUAGGCGCUCCAAGGAAGCCAGGGGAGGGGGACUCCUCAGGAAGGAGUGACCAGUCACCUGCCUCCCAGGGUUCUGCCUUGCCCUUAAGCUAGGGUCCUUCAAGCAUCCACAGACUUAGAGUGUGGUGGUAACAUGCUUGUAAUCCUGGCACUCUGGAGCUCUUGCGGUCGCACUAGUGUGGAAUUCUCGGGUGUCAAGG
B4: ENSMUSG00000029636.114|Wasf3 (ssRNA)
RNA: GGGAGUUCUACAGUCCGACGAUCGCUUCGAUAUCCGCAUGCUAGCGGCCAUUUUUAUGAGGGGAGCCCUGUGGGUACUCAUGUGGAAAGUGCCCACUGACUUUGGCAGAUGGAGUUCACUUUCAUGGCUAGCCCUGAUAGCGUUGGGCACCAGUUAGCCAGGCCAUGUUCAAGCUGCCUAGAGUCUGCAGAGCUUGCAUGGCAGAGCGGCCGCAUCUGGUUCCCUCCUACUCCACCCAGUGGAAAAGAGACCUCCACGUUUUAUUUUCUGGGAUCCCUGCUCCUCUGUUCACCAGGGAGUGAGCUCUUGCGGUCGCACUAGUGUGGAAUUCUCGGGUGUCAAGG
B5: ENSMUSG00000061578.324|Ksr2|150:154 (ssRNA)
RNA: GGGAGUUCUACAGUCCGACGAUCGCUUCGAUAUCCGCAUGCUAGUAGCUCAAUGACCCAGUGGGUCACAGUUCUAGGCGCUCCAAGGAAGCCAGGGGAGGGGGACUCCUCAGGAAGGAGUGACCAGUCACCUGCCUCCCAGGGUUCUGCCUUGCCCUUAAGCUAGGGUCCUUCAAGCAUCCACAGACUUAGACACACGUGGUAACAUGCUUGUAAUCCUGGCACUCUGGAGGCUGAGGCAGGAGGAUAACAAGUCUAGACUAUAUAUGAUUUCUGAGGGUCUGUUAGUGAAUAAGUACCUGGACUCUUGCGGUCGCACUAGUGUGGAAUUCUCGGGUGUCAAGG
B6: ENSMUSG00000032194.273|Kank2|97:101;184:188 (ssRNA)
RNA: GGGAGUUCUACAGUCCGACGAUCGCUUCGAUAUCCGCAUGCUAGUGGAUGGAUGCAUAAAUGAAUAGAUGGAUGGAUGAAUGAACAGAUAGAUGAAUGGAUGGAUGGACAGGUGGGUGGAUGGAUGGGUGGACGGAUGACACACGGGUGGGUGGAUGGAUAAAUGAGCAAUGGAUGAGAAACUGGGUUGGCUGGUGGGUAGAUGUCAUGAUGGAGUCUUUGCACGUCAUACAAACAGAAAACCAAACUUCAGGACAGACAGCUGCUGGUGUCUCUGGAUGCUCACAGCCUAGGGCACAUUUGACUCUUGCGGUCGCACUAGUGUGGAAUUCUCGGGUGUCAAGG
B7: ENSMUSG00000032194.274|Kank2|91:95;178:182 (ssRNA)
RNA: GGGAGUUCUACAGUCCGACGAUCGCUUCGAUAUCCGCAUGCUAGGAUGCAUAAAUGAAUAGAUGGAUGGAUGAAUGAACAGAUAGAUGAAUGGAUGGAUGGACAGGUGGGUGGAUGGAUGGGUGGACGGAUGACACACGGGUGGGUGGAUGGAUAAAUGAGCAAUGGAUGAGAAACUGGGUUGGCUGGUGGGUAGAUGUCAUGAUGGAGUCUUUGCACGUCAUACAAACAGAAAACCAAACUUCAGGACAGACAGCUGCUGGUGUCUCUGGAUGCUCACAGCCUAGGGCACAUUUGAAAGGUCCUCUUGCGGUCGCACUAGUGUGGAAUUCUCGGGUGUCAAGG
B8: ENSMUSG00000032194.274|Kank2 (ssRNA)
RNA: B7 RNA with C134G, A135U, C136G, A137U, C138G, C221G, A222U, U223A, A224U, C225G
B9: ENSMUSG00000032194.276|Kank2 (ssRNA)
RNA: GGGAGUUCUACAGUCCGACGAUCGCUUCGAUAUCCGCAUGCUAGAAUAGAUGGAUGGAUGAAUGAACAGAUAGAUGAAUGGAUGGAUGGACAGGUGGGUGGAUGGAUGGGUGGACGGAUGAGUGUGGGGUGGGUGGAUGGAUAAAUGAGCAAUGGAUGAGAAACUGGGUUGGCUGGUGGGUAGAUGUCAUGAUGGAGUCUUUGCACGUGUAUGAAACAGAAAACCAAACUUCAGGACAGACAGCUGCUGGUGUCUCUGGAUGCUCACAGCCUAGGGCACAUUUGAAAGGUCGUGCUCUGAGCUCUCUUGCGGUCGCACUAGUGUGGAAUUCUCGGGUGUCAAGG
B10: ENSMUSG00000032194.272|Kank2|103:107;190:194 (ssRNA)
RNA: GGGAGUUCUACAGUCCGACGAUCGCUUCGAUAUCCGCAUGCUAGGGUGGGUGGAUGGAUGCAUAAAUGAAUAGAUGGAUGGAUGAAUGAACAGAUAGAUGAAUGGAUGGAUGGACAGGUGGGUGGAUGGAUGGGUGGACGGAUGACACACGGGUGGGUGGAUGGAUAAAUGAGCAAUGGAUGAGAAACUGGGUUGGCUGGUGGGUAGAUGUCAUGAUGGAGUCUUUGCACGUCAUACAAACAGAAAACCAAACUUCAGGACAGACAGCUGCUGGUGUCUCUGGAUGCUCACAGCCUAGGGCACCUCUUGCGGUCGCACUAGUGUGGAAUUCUCGGGUGUCAAGG
B11: ENSMUSG00000032194.279|Kank2 (ssRNA)
RNA: GGGAGUUCUACAGUCCGACGAUCGCUUCGAUAUCCGCAUGCUAAUGAACAGAUAGAUGAAUGGAUGGAUGGACAGGUGGGUGGAUGGAUGGGUGGACGGAUGAGUGUGGGGUGGGUGGAUGGAUAAAUGAGCAAUGGAUGAGAAACUGGGUUGGCUGGUGGGUAGAUGUCAUGAUGGAGUCUUUGCACGUGUAUGAAACAGAAAACCAAACUUCAGGACAGACAGCUGCUGGUGUCUCUGGAUGCUCACAGCCUAGGGCACAUUUGAAAGGUCGUGCUCUGAGCUGAGCCCUGAGUUCCAGCCCUCUUGCGGUCGCACUAGUGUGGAAUUCUCGGGUGUCAAGG
B12: ENSMUSG00000032194.275|Kank2 (ssRNA)
RNA: GGGAGUUCUACAGUCCGACGAUCGCUUCGAUAUCCGCAUGCUAAUAAAUGAAUAGAUGGAUGGAUGAAUGAACAGAUAGAUGAAUGGAUGGAUGGACAGGUGGGUGGAUGGAUGGGUGGACGGAUGAGUGUGGGGUGGGUGGAUGGAUAAAUGAGCAAUGGAUGAGAAACUGGGUUGGCUGGUGGGUAGAUGUCAUGAUGGAGUCUUUGCACGUGUAUGAAACAGAAAACCAAACUUCAGGACAGACAGCUGCUGGUGUCUCUGGAUGCUCACAGCCUAGGGCACAUUUGAAAGGUCGUGCUCCUCUUGCGGUCGCACUAGUGUGGAAUUCUCGGGUGUCAAGG
B13: ENSMUSG00000032194.277|Kank2 (ssRNA)
RNA: GGGAGUUCUACAGUCCGACGAUCGCUUCGAUAUCCGCAUGCUAAUGGAUGGAUGAAUGAACAGAUAGAUGAAUGGAUGGAUGGACAGGUGGGUGGAUGGAUGGGUGGACGGAUGAGUGUGGGGUGGGUGGAUGGAUAAAUGAGCAAUGGAUGAGAAACUGGGUUGGCUGGUGGGUAGAUGUCAUGAUGGAGUCUUUGCACGUGUAUGAAACAGAAAACCAAACUUCAGGACAGACAGCUGCUGGUGUCUCUGGAUGCUCACAGCCUAGGGCACAUUUGAAAGGUCGUGCUCUGAGCUGAGCCCCUCUUGCGGUCGCACUAGUGUGGAAUUCUCGGGUGUCAAGG
B14: ENSMUSG00000032194.278|Kank2 (ssRNA)
RNA: GGGAGUUCUACAGUCCGACGAUCGCUUCGAUAUCCGCAUGCUAGGAUGAAUGAACAGAUAGAUGAAUGGAUGGAUGGACAGGUGGGUGGAUGGAUGGGUGGACGGAUGAGUGUGGGGUGGGUGGAUGGAUAAAUGAGCAAUGGAUGAGAAACUGGGUUGGCUGGUGGGUAGAUGUCAUGAUGGAGUCUUUGCACGUGUAUGAAACAGAAAACCAAACUUCAGGACAGACAGCUGCUGGUGUCUCUGGAUGCUCACAGCCUAGGGCACAUUUGAAAGGUCGUGCUCUGAGCUGAGCCCUGAGUUCUCUUGCGGUCGCACUAGUGUGGAAUUCUCGGGUGUCAAGG

Substitutions are numbered along the chain they refer to. The full ranking holds about 9,900 sequences; the median of “r (bound/input frequency ratio)” is about 0.7, and the highest 2% start at about 6.5. For the sample, the highest values were picked, then their nearest neighbours and some sequences at random.

In the assay the target is TDP-43 (Homo sapiens, UniProt Q13148 1-414). Briefly: RNA Bind-n-Seq with designed 260-mer pool; 25 mM Tris-HCl, 150 mM KCl, 3 mM MgCl2, BSA (printed 500 mg/mL), 20 units/mL SUPERase IN; pH not stated; 500 nM RNA pool, 1 h, 4 C; TDP-43 5, 50, 500 nM; high values mean tight binding. The conditions noted are these: protein: recombinant; tags: SBP (GST cleaved off with PreScission; pGEX-GST-SBP). An outline of the steps: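 Binding (R) is the ratio of each oligo's mapped-read-normalized abundance in the bound fraction to its abundance in the input. To obtain it, SBP-tagged recombinant TDP-43 (5, 50 or 500 nM) on streptavidin beads was incubated with 500 nM of an in vitro-transcribed 260-nt 3′ UTR oligo pool for 1 h at 4 °C in 25 mM Tris-HCl, 150 mM KCl, 3 mM MgCl2, BSA and SUPERase IN. The RNA retained after washing was released with biotin, then reverse transcribed, amplified by PCR and sequenced.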
TDP-43, sequence (Q13148 whole entry): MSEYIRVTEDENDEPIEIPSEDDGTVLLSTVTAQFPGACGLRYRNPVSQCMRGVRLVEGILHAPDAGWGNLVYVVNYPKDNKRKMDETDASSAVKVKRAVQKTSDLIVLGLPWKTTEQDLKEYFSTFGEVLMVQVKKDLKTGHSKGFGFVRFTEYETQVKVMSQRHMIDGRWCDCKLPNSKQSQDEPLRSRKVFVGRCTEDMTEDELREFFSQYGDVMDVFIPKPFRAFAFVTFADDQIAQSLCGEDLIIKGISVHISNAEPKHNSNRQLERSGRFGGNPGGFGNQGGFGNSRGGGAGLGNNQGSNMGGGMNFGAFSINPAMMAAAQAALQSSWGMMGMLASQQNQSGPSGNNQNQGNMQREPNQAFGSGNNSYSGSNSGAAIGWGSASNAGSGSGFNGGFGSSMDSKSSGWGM
Consider B1, for which the binding signal is 1.49 R (bound/input frequency ratio).
Regarding B2, the binding signal was 0.966 R (bound/input frequency ratio).
The value for B3 was 0.535 R (bound/input frequency ratio); that for B4 was 0.753 R (bound/input frequency ratio).
With B5, the binding signal is 0.658 R (bound/input frequency ratio).
As for B6, the binding signal was 6.83 R (bound/input frequency ratio).
Next, B7: 5.59 R (bound/input frequency ratio).
The value for B8 was 6.07 R (bound/input frequency ratio); that for B9 was 6.02 R (bound/input frequency ratio).
Consider B10, for which the binding signal is 5.68 R (bound/input frequency ratio).
Next, B11: 5.39 R (bound/input frequency ratio); B12: 7.07 R (bound/input frequency ratio); B13: 7.21 R (bound/input frequency ratio).
The value for B14 was 5.8 R (bound/input frequency ratio).
